# Among all 140,000 compounds or so, about 2,100 (1.5%) were called active.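 How the source made its calls: active means viability at or under a set limit, the compound median less 4 SD (cut at about 6% in these data); inactive means the rest.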 This excerpt belongs to a sample that is enriched for actives.
# Experiment: primary screen for growth suppressors in beta-catenin knockout HCT116 cells (colon tumor, human) (AID 818);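 further: 0% = Hyamine 1622 control at 20 µM and 100% = untreated cell control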
# Conditions: CellTiter-Glo, 60 h, at 10 µM, active compounds read low
row,Structure (SMILES),viability
1,CCC1(C(=O)c2ccccc2)C(c2cccc([N+](=O)[O-])c2)C1(C(=O)OC)C(=O)OC (stereo unspecified),82.6% (inactive)
2,CN=C1S/C(=C\c2ccc(Sc3ccc(Cl)cc3)o2)C(=O)N1C,96.9% (inactive)
3,COC(=O)c1sc2ncccc2c1OCc1ccc(Cl)cc1Cl,67.4% (inactive)
4,Cc1cc(Nc2ccccc2)nc(N)n1,93.5% (inactive)
5,CC[C@H]1CN2CCc3cc(OC)c(OC)cc3[C@@H]2C[C@@H]1C[C@H]1NCCc2cc(OC)c(OC)cc21,4.12% (active)
6,S=C(NCc1ccc(Cl)cc1)NC1CCCCC1,66% (inactive)
7,O=C(COC(=O)c1cc([N+](=O)[O-])ccc1NCc1ccccc1)NC1CCCCC1,45.6% (inactive)
8,CCOc1ccc2nc(NC(=O)c3cc([N+](=O)[O-])ccc3N3CCOCC3)sc2c1,39.5% (inactive)
9,COc1cc(/C=N\NC(=O)CNC(=O)c2cccc([N+](=O)[O-])c2)ccc1O,79% (inactive)
10,Cc1cc(NC(=O)CCC(=O)N(c2ccccc2)C(C(=O)NC2CCCC2)c2ccncc2)no1 (stereo unspecified),80% (inactive)
11,CN1CCN(CCCNC(=O)c2cc3c(=O)oc4ccccc4c3s2)CC1,92% (inactive)
12,COc1ccccc1N1CCN(Cc2nnnn2CCc2ccccc2)CC1,82.5% (inactive)
13,Oc1ccc(/C=N/NC2=NCCCCC2)c(O)c1,94.7% (inactive)
14,COc1ccc(C(=O)O/N=C(\N)Cc2ccc(Cl)cc2Cl)cc1OC,79.8% (inactive)
15,CC(Nc1nc(N2CCCC2)nc2ccccc12)c1ccccc1 (stereo unspecified),1.19% (active)
16,O=C(/C=C\c1ccc2c(c1)OCO2)NC1(C(=O)Nc2ccc3c(c2)OCCO3)CCCCC1,102% (inactive)
17,Cc1cc(NC(=O)/C=C/C(=O)N(c2ccccc2C)C(C(=O)NC2CCCC2)c2ccc(F)cc2)no1 (stereo unspecified),5.76% (active)
18,COc1ccc(-n2c(=S)[nH]c3sc4c(c3c2=O)CCc2ccccc2-4)cc1,81% (inactive)
19,Cc1ccc(O)c(-c2cc(C(=O)Nc3c(C)n(C)n(-c4ccccc4)c3=O)[nH]n2)c1,80.2% (inactive)

row,Structure (SMILES),viability
1,Cc1cc(-c2n[nH]c(=S)n2/N=C/C(Br)=C/c2ccccc2)n[nH]1,2.95% (active)
2,Cc1nc(-c2ccccc2)sc1C(=O)/C=C/c1ccccc1,4.4% (active)
3,Cc1nc(SCc2ccc(F)cc2)c([N+](=O)[O-])[nH]1,89.8% (inactive)
4,Cc1cccc(CSc2ccc(-c3cccs3)nn2)c1,75.7% (inactive)
5,CCc1nccn1S(=O)(=O)c1cccc([N+](=O)[O-])c1,96.5% (inactive)
6,CCC1CCc2c(sc(NC(C)=O)c2C#N)C1 (stereo unspecified),101% (inactive)
7,CCOc1cc(N2CCOCC2)c(OCC)cc1NC(=O)COC(=O)[C@H](Cc1c[nH]c2ccccc12)NC(C)=O,87.2% (inactive)
8,Oc1c(CN2CCN(c3ccc(F)cc3)CC2)cc(Cl)c2cccnc12,3.91% (active)
9,COc1ccc(-c2cc(C(F)(F)F)nc(SCC(=O)Nc3ccc4c(c3)OCO4)n2)cc1OC,91.6% (inactive)
10,N#C/C(=C(/O)COC(=O)COc1ccc(Cl)cc1)c1nc2ccccc2[nH]1,5.63% (active)
11,CCOC(=O)c1ccccc1NS(=O)(=O)c1ccc(OC)cc1,17.6% (inactive)
12,O=C(CC(=O)Nc1ccc(Cl)c(Cl)c1)N/N=C/c1ccc(O)cc1,81% (inactive)
13,c1ccc2[nH]c(NCCN3CCOCC3)nc2c1,92% (inactive)
14,O=C(Cc1ccc(Cl)c(Cl)c1)Nc1ccc(SC(F)F)cc1,35.8% (inactive)
15,Cn1cc(/C=C/c2nc3ccccc3c(=O)n2-c2cccc([N+](=O)[O-])c2)c2ccccc21,66.3% (inactive)
16,Cc1ccc(C(=O)NC(=S)NCCN2CCOCC2)cc1,101% (inactive)
17,CC(=O)Nc1ccc(NC(=S)NC(=O)c2ccc([N+](=O)[O-])c(C)c2)cc1,93.3% (inactive)
18,Cc1ccc(NC(=O)CN(C)Cc2ccc(F)cc2)c([N+](=O)[O-])c1,91.3% (inactive)
19,O=C(Cn1c(-c2ccccn2)nc2ccccc21)NCCN1CCOCC1,98.8% (inactive)

row,Structure (SMILES),viability
1,CCOC(=O)c1cc2c(=O)n3ccccc3nc2n(CC(C)C)c1=NC(=O)c1c(-c2c(F)cccc2Cl)noc1C,66.4% (inactive)
2,CC(C)[C@H](NC(=O)c1ccc(F)cc1)C(=O)OCC(=O)NC(=O)c1cccn1C,93.5% (inactive)
3,COc1ccc(NC(=O)CC2C(=O)OCC3CCCCN32)cc1Cl (stereo unspecified),93.4% (inactive)
4,CCC1C(=O)c2ccccc2N(C)C1=O (stereo unspecified),88.1% (inactive)
5,CCCCCCc1cc2cc(-c3nnc(-c4ccccc4)o3)c(=O)oc2cc1O,1.64% (active)
6,Fc1ccccc1/C=C1\CCCC2=C1Nc1ncnn1C2c1ccccc1F (stereo unspecified),4.91% (active)
7,O=C(c1c(Cl)nc2sccn12)N1CCCc2ccccc21,91.5% (inactive)
8,CN(C)CCCn1c(N)c(C#N)c2nc(C#N)c(C#N)nc21,5.78% (active)
9,O=C(/C=C/c1ccccc1)c1ccccc1O,83.6% (inactive)
10,CN(C)c1ccc(/C=N/NC(=O)c2ccc(Cn3cc(Br)cn3)o2)cc1,103% (inactive)
11,Cc1cccc(N2CCN(C(=O)c3ccccc3NC(=O)C3CCCCC3C(=O)O)CC2)c1 (stereo unspecified),93.7% (inactive)
12,O=C(/C=C/c1cccs1)NCc1cccnc1,91.2% (inactive)
13,S=c1[nH]nc(-c2cccnc2)n1/N=C/C(Cl)=C\c1ccccc1,10.2% (inactive)
14,Cc1ccc(-c2nc(-c3cccnc3)sc2CC(=O)Nc2ccc(C)c(Cl)c2)cc1,58.3% (inactive)
15,O=C(/C(=C/c1cccc(Cl)c1)c1nc2ccccc2[nH]1)c1ccccc1,1.3% (active)
16,CC(C)(C)CC(C)(C)NCC(O)COCCOc1ccc(Br)cc1 (stereo unspecified),1.6% (active)
17,O=C1/C(=C\c2cccnc2)CN(Cc2ccccc2)C/C1=C\c1cccnc1,5.51% (active)
18,CCOC(=O)C1=C(C)N=c2s/c(=C\C(=O)OC)c(=O)n2C1c1ccc(OC)cc1 (stereo unspecified),98.8% (inactive)

# Source: PubChem BioAssay AID818 (SRMLSC, 2007)
